Consider 65 molecules from PubChem BioAssay AID1578 (Sanford-Burnham Center for Chemical Genomics, 2009).

Structures are written as SMILES. Out of some 290,000 compounds screened, about 3,000 (1%) were called active. No stated cut-off is given here; in the data, active means inhibition mostly above about 36% (no sharp cut-off); inactive means mostly below about 34%. What follows is part of a selection rich in actives, with near analogues and random picks from the rest.

This experiment can be described thus: inhibition of NOD1-driven NF-kB reporter – cell-based, luminescence, uHTS, primary screen (AID 1578).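 Further: HEK-293T reporter cells stimulated with the NOD1 agonist gamma-tri-DAP.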 The note with it: NOD1-driven NF-kB luciferase reporter cells, at 4 µM, active compounds read high. (Reporter assays use an easily measured gene product as a stand-in for the process of interest.)
Broadly, the inhibition is the change of the read-out against control, counted positive when it falls. As for `Cc1cc(/C=C2\SC(=Nc3ccc(F)cc3)NC2=O)c(C)n1-c1ccc(S(N)(=O)=O)cc1`, the inhibition is -10.7% (inactive). For the molecule `NC(=O)c1c(NC(=O)c2ccccc2Cl)sc2c1CCC2`, the inhibition is -50% (inactive). The result for `Cc1cc(OCC(=O)NCCc2cccc(F)c2)c2c(C)cc(=O)oc2c1` reads 21.7% (inactive); that for `O=C(/C(N=Nc1cccc(C(F)(F)F)c1)=C(/O)c1cccs1)C(F)(F)F`, 58.5% (active); that for `O=C1N=C2N(CCN3CCCCC3)c3ccccc3N2/C1=C\c1ccc([N+](=O)[O-])o1`, 84.9% (active). `COc1ccc(/C=N/NC(=O)c2ccc(Br)cc2)c(OC)c1`: the inhibition was -40.4% (inactive). The result for `CCCCCCC1CC(=O)NC(=S)N1` (stereo not given) reads -3% (inactive); that for `COc1ccc(C(C)=O)cc1CSc1ncccn1`, -32.9% (inactive); that for `O=C(CSc1ncnc2scc(-c3ccccc3)c12)Nc1ccc(C(=O)O)cc1`, 24.9% (inactive). Regarding `COc1ccc(OCc2cc(C(=O)N3CCCCCCC3)no2)c(Cl)c1`, the inhibition is -23.7% (inactive). `COc1cccc(NC(=O)C2CCN(S(C)(=O)=O)CC2)c1`: the inhibition is -30.4% (inactive). Take `CS(=O)(=O)Nc1ccc(C(=O)NCCC2=CCCCC2)cc1`: the inhibition was -9.5% (inactive).

Take `COc1ccc(CC(=O)Nc2ccc(OC)nc2)cc1`: the inhibition is -29.9% (inactive). As to `CCCCCc1cc(=O)oc2c(C(CCN3CCCCC3)c3ccc4c(c3)OCO4)c(OC)cc(OC)c12` (stereo not given), the inhibition is 2.9% (inactive). Turning to `CC(=O)c1ccc(NCC2COc3ccccc3O2)c([N+](=O)[O-])c1` (stereo not given), the inhibition is -11.7% (inactive).

For `Cc1ccc(NC(=O)c2cc3ccccc3o2)cc1S(=O)(=O)N(C)C`, the inhibition was -60.5% (inactive). Consider `C=C(C)CN(CC)C(=O)CC1C(=O)NCCN1CC(C)(C)C` (stereo not given), for which the inhibition is -7.4% (inactive). Take `CCOC(=O)NC(=O)/C(C#N)=N\Nc1cccc(OC)c1`: the inhibition was -43% (inactive). Take `CC1c2ccccc2SC(CCCN(C)C)c2ccccc21` (stereo not given): the inhibition is 59.5% (active). Regarding `O=c1c[n+]([O-])c2ccccc2n1OCc1ccccn1`, the inhibition is 0.2% (inactive). The result for `Fc1ccc(Nc2nc(-c3ccncc3)nc3ccccc23)cc1` reads 1.1% (inactive). As to `CCc1ccc(NC(=O)CSc2nc3cc(C(=O)OC)ccc3c(=O)n2Cc2ccco2)cc1`, the inhibition is -7.4% (inactive). Turning to `Cn1c(O)c(C2=c3ccccc3=NC2=O)[nH]c1=S`, the inhibition is 7.1% (inactive). Regarding `CN(C(=O)c1cnc(N2CCN(c3ncccn3)CC2)c2ccccc12)c1ccc(Cl)cc1`, the inhibition is 14.2% (inactive). For `COC(=O)Nc1nc(-c2ccc(F)cc2)c(C)s1`, the inhibition is -56.3% (inactive). Consider `CC(C)OC1(c2ccccc2)OC(=O)c2ccccc21` (stereo not given), for which the inhibition was 13.3% (inactive). The result for `O=C(O)c1cccc(NS(=O)(=O)c2cc(S(=O)(=O)c3ccc(Cl)cc3)ccc2Cl)c1` reads 0.3% (inactive); that for `COc1ccc(/C=C/C(=O)N2CCN(c3ccccn3)CC2)cc1`, -37.3% (inactive); that for `COc1ccc(N=C2SC(C(=O)Nc3ccc(OC)cc3)CC(=O)N2CCN2CCOCC2)cc1` (stereo not given), -18.8% (inactive). On to `O=C(Nc1cc(Sc2ccccn2)cc([N+](=O)[O-])c1)c1ccc([N+](=O)[O-])cc1`, for which the inhibition was 45.6% (inactive). The result for `CC(=O)N1c2ccccc2C(C)(c2ccccc2)CC1(C)C` (stereo not given) reads 0.7% (inactive); that for `CCCCCCN1C2=NCCN2c2ccccc21`, -24.5% (inactive); that for `OC(COC(c1ccc(F)cc1)c1ccc(F)cc1)CN1CCCC1` (stereo not given), 40.5% (active).

For `C=CC[n+]1c(-c2ccc(C)cc2)csc1Nc1c(C)n(C)n(-c2ccccc2)c1=O`, the inhibition is 8.4% (inactive). `O=C(CN(C(=O)CNS(=O)(=O)c1ccccc1)c1ccc2c(c1)OCCO2)NC1CCCCC1`: the inhibition was -17.9% (inactive). Take `O=C(NCc1ccccc1)c1ccc2nccnc2c1`: the inhibition was 2% (inactive). The result for `CCOCCCNC(=S)NNC(=O)CCn1nc(C)c(Br)c1C` reads -19.5% (inactive). As to `CCOc1ccc(C(=O)N/N=C(\c2ccccc2)c2ccccn2)cc1`, the inhibition is 63.3% (inactive).

Regarding `O=C(Nc1nc2c(F)cc(F)cc2s1)c1ccccn1`, the inhibition was 70.9% (active). As to `Cn1c(-c2csc(-c3ccccc3)n2)n[nH]c1=S`, the inhibition was -29.3% (inactive). In the case of `O=C1C2C3C=CC(CO)(O3)C2C(=O)N1c1ccc(-c2ccccc2)cc1` (stereo not given), the inhibition was 35.6% (inactive).

`CSc1nnc2c3cc(F)ccc3n(Cc3ccccc3)c2n1`: the inhibition was -1.5% (inactive). In the case of `COc1ccc(C(=O)NCc2nnc(SCC(=O)N3CCCCC3)o2)cc1`, the inhibition is -32.2% (inactive). `NS(=O)(=O)c1ccc(N=Nc2ccc(O)c3ncccc23)cc1`: the inhibition was -6.1% (inactive). The result for `Cc1csc(N/N=C/c2ccccn2)n1` reads 8.7% (inactive); that for `C/C(=N\Nc1ncc(Cl)cc1Cl)c1ccc(C#N)cc1`, -40.4% (inactive). On to `COc1cc(/C=C2\C(=O)NN(c3ccccc3)C2=O)cc([N+](=O)[O-])c1O`, for which the inhibition is -38.3% (inactive). As for `Cc1csc(SCCn2c(N3CCOCC3)nc3c2c(=O)[nH]c(=O)n3C)n1`, the inhibition is -13.7% (inactive). `CCCCCn1c(C)c2c(OCC)cccc(=O)c2c1C`: the inhibition was -1% (inactive). Consider `CC(C)c1nc2ccccc2n1CC(O)COC1CCCCC1` (stereo not given), for which the inhibition is -23.2% (inactive).

Regarding `CCc1nccn1Cc1cc(C=O)ccc1OC`, the inhibition is 15% (inactive). For `Cc1ccc(OCC(=O)NCCN2CCOCC2)cc1C`, the inhibition was -3.4% (inactive).

`O=C(CSc1nccc(=O)[nH]1)NC1CCCC1`: the inhibition is -1.9% (inactive). Regarding `COCCN=C1OC(=O)N2C(=O)C3=C4[C@@H](C[C@H]5C(=O)N(c6ccccc6)C(=O)[C@H]5[C@H]4[C@@]12Cc1ccccc1)[C@H]1C(=O)N(c2ccccc2)C(=O)[C@H]1[C@H]3C`, the inhibition is 4.5% (inactive). As for `CCCSC(=S)c1c(C)[nH]n(-c2ccccc2)c1=O`, the inhibition was 50.5% (active). For `Cc1ccc(C(=O)Nc2cc3ccccc3oc2=O)cc1`, the inhibition was 85.5% (active). With `O=C(O)c1ccc(Nc2ncnc3scc(-c4ccccc4)c23)cc1`, the inhibition is -63% (inactive).

In the case of `COc1ccc(/C=N/Nc2nc(-c3cccc(S(=O)(=O)N4CCCC4)c3)cs2)cc1OC`, the inhibition was 52.7% (inactive). Turning to `CN(CC1CCN(CCc2cccc(C(F)(F)F)c2)CC1)C(=O)c1ccc(F)cc1`, the inhibition was 18.5% (inactive). For `CN(C)C=NC(=O)c1cc(C(=O)c2ccc(Cl)cc2)c[nH]1`, the inhibition is 38.4% (inactive).

As for `COc1ccc(OCC(=O)NNC(=S)NC(=O)c2ccc(Br)o2)cc1`, the inhibition is -38.4% (inactive). Take `C1=Nc2c(Nc3ccccc3)ncnc2Oc2ccccc21`: the inhibition is -21% (inactive). With `CCCCCc1ccc(-c2ccc(/C=C/C(N)=O)cc2)nc1`, the inhibition is -38.2% (inactive). As to `Cc1cc(C)n2nc(C(=O)N3CCN(c4ccc([N+](=O)[O-])cc4)CC3)nc2n1`, the inhibition was -21.8% (inactive). The result for `O=C(CSc1ncn[nH]1)NCCCc1ccccc1` reads -16.5% (inactive).
